Compound activity as filed in PubChem BioAssay.
An excerpt weighted towards active compounds, which were near 1.8% of everything screened.
Mtb hypoxia inh – Mtb hypoxia fluorescent reporter inhibition; M. tuberculosis hypoxia-regulated fluorescent reporter, fluorescence; fluorescence inhibition, % (test concentration not listed); 0.1% of 300,000 active; AID 1159583; in the data active = fluorescence inhibition mostly above about 23%, no sharp cut-off; inactive = mostly below about 17%
Sa ugtP lethal – growth inhibition of S. aureus ugtP deletion strain | S. aureus RN4220 ugtP deletion, OD600 growth, 16 h | growth inhibition, % (test concentration not listed) | 0.54% of 330,000 active; in the data active = growth inhibition above about 68%
VHR inh abs – inhibitors of human VHR1 phosphatase (DUSP3); AID 1654; inhibition, % at 13.3 µM; P51452; 0.52% of 290,000 active; recombinant VHR phosphatase, pNPP absorbance; in the data active = inhibition above about 50%
Target sequence (P51452 whole entry, looked up): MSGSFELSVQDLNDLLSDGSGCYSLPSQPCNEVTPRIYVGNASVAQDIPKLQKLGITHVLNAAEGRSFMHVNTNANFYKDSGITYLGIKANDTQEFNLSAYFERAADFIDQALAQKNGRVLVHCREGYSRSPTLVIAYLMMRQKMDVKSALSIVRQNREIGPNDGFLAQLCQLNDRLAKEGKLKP
RN4220 kill – S. aureus RN4220 growth inhibition; OD600, 16 h; inhibition, % (concentration not given with the values); 0.33% of 330,000 active; AID 1259311; in the data active = inhibition above about 85%
SSB-PriA inh – blocks PriA binding to SSB C-terminal tail; 0.6% of 430,000 active; AlphaScreen SSBct-PriA binding, biotinylated peptide; AID 1272365; inhibition, % at 33 µM; in the data active = inhibition mostly above about 37%, no sharp cut-off; inactive = mostly below about 20%
PfHsp40 rescue – compounds rescuing yeast from Plasmodium falciparum HSP40 toxicity; S. cerevisiae expressing PfHsp40, growth rescue, ATP luminescence; growth rescue, % at 12.5 µM; 0.68% of 340,000 active; in the data active = growth rescue above about 28%, passing the limit was not always enough;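 note: yeast W303a lacking pdr1 and pdr3 grown in galactose medium; growth measured after three days at 30 °C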
Hits are given with their value; – = inactive; · = not tested or not shown; + = active, no number; ! = not confirmed by another sample.

SMILES	Mtb hypoxia inh	Sa ugtP lethal	VHR inh abs	RN4220 kill	SSB-PriA inh	PfHsp40 rescue
CCc1ccc(O)c2ncccc12	·	·	·	·	–	·
Cc1c(Cl)cccc1NC(=S)N(Cc1cccnc1)Cc1ccccc1Cl	–	–	–	–	–	35
CCn1ccc(C(=O)Nc2nnc(-c3ccno3)o2)n1	·	·	·	·	28	·
Cc1cccc(NC(=O)COC(=O)c2ccc([N+](=O)[O-])o2)c1C	–	–	–	–	–	53
Cc1cccc2sc(N(CCCN(C)C)C(=O)c3sc4ccccc4c3Cl)nc12	–	–	–	–	40!	–
CCOC(=O)c1ccc(Oc2c(C)oc3c4c(ccc3c2=O)OCN(C2CCS(=O)(=O)C2)C4)cc1 (configuration not stated)	·	·	·	·	38	·
Cc1ccc(NC(=O)C2CC(=O)N/C(=N/N=C/c3ccco3)S2)cc1 (configuration not stated)	·	·	58	·	·	–
O=C(NN=Cc1cc([N+](=O)[O-])ccc1O)c1ccncc1	–	–	·	86	–	·
COc1cccc(/C=N/NC(=O)CSc2cccc3cccnc23)c1	·	·	–	·	+	–
O=C(CCc1ccc(Oc2cc([N+](=O)[O-])cc([N+](=O)[O-])c2)cc1)N1CCCCC1	·	–	–	–	45	–
O=C(NC[C@H](O)c1csc2ccccc12)Nc1ccccc1C(F)(F)F	·	·	·	·	–	·
COc1cc(C)c(S(=O)(=O)Nc2ccc(-c3cn4ccc(C)nc4n3)cc2)cc1C	·	·	·	·	–	·
CCc1ccc(NC(=O)CSc2nc3c(sc(=S)n3-c3ccccc3C)c(=O)[nH]2)cc1	·	·	·	·	–	·
O=C(Nc1cc(Cl)cc(Cl)c1)c1cc2cc([N+](=O)[O-])ccc2s1	·	·	·	·	–	·
CCCN1CCCc2cc(CCNC(=O)C(=O)Nc3ccc(C)c(Cl)c3)ccc21	·	·	·	·	–	·
Cc1ccc(C(=O)N/C(=C\c2ccco2)C(=O)NCCCn2ccnc2)cc1	–	–	–	–	103	–
CC(C)C(=O)N1CCc2ccc(NC(=O)c3ccccc3C(F)(F)F)cc2C1	·	·	·	·	–	·
COc1ccc(S(=O)(=O)N2CCCCC2)cc1NC(=O)CCNC(=O)c1ccccc1Cl	–	–	·	–	–	–
CN(Cc1c(F)cccc1Cl)C(=O)c1cc2ccccc2o1	–	–	–	–	–	–
CCCCOc1cccc(-c2cc(C(=O)NNC(=S)NCC)c3ccccc3n2)c1	–	–	–	–	–	47
Cc1ccc(NC(=O)c2ccccc2NS(=O)(=O)c2ccc(Cl)s2)cc1	–	90	–	–	–	80
COc1ccc(CCNC(=O)c2ccc(S(=O)(=O)N(C)c3ccccc3)cc2)cc1OC	–	–	52	–	–	–
O=C(CSc1nnc(-c2ccccn2)n1Cc1ccco1)c1ccc(-c2ccccc2)cc1	–	–	–	–	49.1	–
CCOC(=O)N1CCC(N(CCN(C)C)C(=S)Nc2cc(Cl)cc(Cl)c2)CC1	–	–	–	–	–	–
CCCC(=O)Oc1ccc(C2NC(=O)c3ccccc3O2)cc1OC (configuration not stated)	–	–	60	–	–	–
SMILES	Mtb hypoxia inh	Sa ugtP lethal	VHR inh abs	RN4220 kill	SSB-PriA inh	PfHsp40 rescue
CCCOC(=O)CSC1=C(C#N)C(c2ccccc2Cl)CC(=O)N1 (configuration not stated)	–	–	50	–	–	–
O=C(c1ccc(CS(=O)Cc2ccc(Cl)cc2)o1)N1CCN(c2cccc(Cl)c2)CC1 (configuration not stated)	–	93	–	–	–	–
CN1Cc2cc(C(=O)c3cc(Cl)cc(CSc4ncccn4)c3O)cnc2NC1=O	·	·	56	·	·	·
CCc1ccc(S(=O)(=O)N2CCN(c3ccc(-c4ccncc4)nn3)CC2)cc1	·	·	·	·	–	·
Nn1c(SCC(=O)Nc2nccs2)nnc1C1CCCCC1	·	·	·	·	–	·
CC(=NNC(=S)N1CCCCC1)c1cccc(C)n1	·	·	·	·	–	–
CCOc1ccc(NCc2ccc(O)c3ncccc23)cc1	·	·	·	·	–	·
Fc1ccc(CCNC(=S)Nc2ccc(F)c(Cl)c2)cc1	–	–	–	–	–	113
Cc1ccc2nc(/C(C#N)=C\c3ccc([N+](=O)[O-])o3)[nH]c2c1	·	99	–	99	–	–
